Screening results as filed in PubChem.
Only some compounds are listed: those with a hit (about 3.8% of all), similar ones and a draw of the others.
Pemphigus Ab inh: human desmoglein-3 autoantibody binding inhibition; P32926; DSG3-coupled beads, scFv-anti-DSG3-GFP binding, flow cytometry; stronger effect = lower value; binding (percent of control), % at 10 µM; 0.48% of 310,000 active; AID 588358;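 active = binding more than 3 SD below its plate's average and above zero; inconclusive = below that plate limit but binding exactly zero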;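 also: hits lower antibody fragment binding to DSG3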
M18AAP inhibitor: blocks P. falciparum M18 aspartyl aminopeptidase; 1.2% of 290,000 active; recombinant PfM18AAP, H-Glu-NHMec fluorogenic cleavage; inhibition, % at 7.35 µM;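 active = inhibition above the campaign mean inhibition over all tested compounds plus 3 SD, cut at about 28% in these data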
pPAFAH FP inh: pPAFAH (human) enzyme inhibition. Q13093. recombinant pPAFAH, FP-rhodamine probe fluorescence polarization. inhibition, % at 3.39 µM. 1.5% of 330,000 active;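 active = inhibition above the mean inhibition across the screen plus 3 SD, cut at about 25% in these data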;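 also: inhibitors block binding of the rhodamine activity-based probe so polarization drops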
PAFAH1B2 inh: blocks human PAF acetylhydrolase 1b catalytic subunit 2; P68402; 1.2% of 340,000 active; recombinant PAFAH1B2, FP-rhodamine activity probe, fluorescence polarization; AID 492953; inhibition, % at 3.39 µM;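 active = inhibition above the mean of all tested compounds plus 3 SD, cut at about 24% in these data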
Target sequence (P68402 whole entry, looked up): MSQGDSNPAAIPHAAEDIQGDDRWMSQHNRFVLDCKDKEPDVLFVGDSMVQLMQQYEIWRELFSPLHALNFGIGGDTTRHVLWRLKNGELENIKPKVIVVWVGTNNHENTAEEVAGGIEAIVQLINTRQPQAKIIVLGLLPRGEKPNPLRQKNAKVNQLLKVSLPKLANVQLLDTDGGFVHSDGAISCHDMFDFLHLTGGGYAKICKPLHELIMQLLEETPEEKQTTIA
PAFAH2 FP inh: inhibitors of human PAFAH2. inhibition, % at 3.39 µM. recombinant PAFAH2, FP-rhodamine activity probe, fluorescence polarization. 0.99% of 340,000 active. AID 492956;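 active = inhibition above the mean over all tested compounds plus 3 SD, cut at about 30% in these data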;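 also: inhibitors block probe labeling of enzyme so polarization drops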
PAFAH1B3 FP inh: PAFAH1B3 (human) inhibition. recombinant PAFAH1B3, FP-rhodamine probe, fluorescence polarization. inhibition, % at 3.39 µM. 0.28% of 340,000 active;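 active = inhibition above the screen-wide average of all tested compounds plus 3 SD, cut at about 25% in these data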
Target sequence (Q15102 whole entry, looked up): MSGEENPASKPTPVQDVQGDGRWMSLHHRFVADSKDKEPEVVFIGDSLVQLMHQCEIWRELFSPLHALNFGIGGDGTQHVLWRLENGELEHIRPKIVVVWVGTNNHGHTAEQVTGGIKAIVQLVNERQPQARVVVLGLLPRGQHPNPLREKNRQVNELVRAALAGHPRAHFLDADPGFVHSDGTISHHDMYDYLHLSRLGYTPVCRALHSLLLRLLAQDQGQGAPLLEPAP
Large screens that a line does not name were inactive.

Cc1nn(-c2ncc(C(F)(F)F)cc2Cl)c(=O)n1-c1c(F)cccc1F	pPAFAH FP inh 30
CCOc1ccc(S(=O)(=O)N2CCN(Cc3ccc4c(c3)OCO4)CC2)cc1C	none
CCOC(=O)c1ccc2[nH]c(C)c(C)c2c1	none
CCOC(=O)Cn1nnnc1C(CC)N(Cc1cccs1)Cc1cc2cc(C)ccc2[nH]c1=O (stereo unspecified)	none
C[C@H]1CN([C@@H](C)CO)C(=O)CCCn2nncc2CO[C@H]1CN(C)C(=O)NC1CCCCC1	none (no result: M18AAP inhibitor, pPAFAH FP inh, PAFAH1B2 inh, PAFAH2 FP inh, PAFAH1B3 FP inh)
O=C(Nc1cc([N+](=O)[O-])ccc1O)c1cccc([N+](=O)[O-])c1	none
CC(O)C(NC(=O)OCc1ccccc1)C(=O)OCc1ccccc1 (stereo unspecified)	none (no result: M18AAP inhibitor)
O=C(O)CCn1c(-c2ccccc2)cc2c1CCCC2=O	M18AAP inhibitor 28.5
O=C(NNC(=S)Nc1cccc(C(F)(F)F)c1)c1ccc(Cl)cc1Cl	pPAFAH FP inh 25
Cc1cccc(NC(=O)C2CCCN(S(=O)(=O)c3cccs3)C2)c1C (stereo unspecified)	none (no result: Pemphigus Ab inh)
O=[N+]([O-])C1C(c2ccccc2)C12c1ccccc1-c1ccccc12 (stereo unspecified)	none (no result: M18AAP inhibitor, pPAFAH FP inh, PAFAH1B2 inh, PAFAH2 FP inh, PAFAH1B3 FP inh)
COc1ccc(C(=O)NC(=S)NCc2ccccc2)cc1OC	pPAFAH FP inh 30.3
CC(C)(O)CN(CCCNC(=S)Nc1ccccc1)C(=S)Nc1ccccc1	none (no result: Pemphigus Ab inh, M18AAP inhibitor, pPAFAH FP inh)
COc1ccc(NC(=O)COC(=O)C2CCCN2C(=O)OC(C)(C)C)cc1Cl (stereo unspecified)	none (no result: M18AAP inhibitor, pPAFAH FP inh, PAFAH1B2 inh, PAFAH2 FP inh, PAFAH1B3 FP inh)
C=CCn1c(-c2ccc(S(=O)(=O)N3CCOCC3)cc2)csc1=Nc1ccccc1	none
Cc1cnc(C(=O)OCC(=O)Nc2cc(S(=O)(=O)N3CCOCC3)ccc2Cl)cn1	none (no result: Pemphigus Ab inh, M18AAP inhibitor)
COc1cc2cc(CN(Cc3nnnn3Cc3ccco3)C3CCCCC3)c(=O)[nH]c2cc1OC	pPAFAH FP inh 26.0
CCCC(C)NC(=O)c1ccc(F)cc1 (stereo unspecified)	Pemphigus Ab inh 27
CCCOc1ccc(C(CC(=O)O)NC(=O)C(c2ccccc2)c2ccccc2)cc1 (stereo unspecified)	PAFAH1B2 inh 26.0 (no result: M18AAP inhibitor)
CC1=C(C)CS(=O)N(c2ccc(S(N)(=O)=O)cc2)C1 (stereo unspecified)	M18AAP inhibitor 29.8 (no result: Pemphigus Ab inh)
Cc1ccc(CCNC(=O)c2sc3nc4n(c(=O)c3c2C)CCC4)cc1	none
COc1ccc(NC(=O)[C@@H]2CCCN2S(=O)(=O)c2ccccc2F)cc1S(=O)(=O)N1CCCCC1	none (no result: M18AAP inhibitor)
Cc1ccc(S(=O)(=O)NCC(=O)OCC(=O)c2ccc(Br)s2)cc1	none
CCOC(=O)N1CCC(n2c(SCC(=O)c3ccccc3)nc3ccsc3c2=O)CC1	Pemphigus Ab inh 84.6
COCCOc1ccc(C(F)(F)F)cc1NC(=O)COC(=O)C12CC3CC(CC(O)(C3)C1)C2	none
Cc1c(C(=O)N2CCOCC2)sc(NC(=O)C(C)C)c1C#N	none (no result: Pemphigus Ab inh)
Cc1ccc(C(=O)CCC(=O)OCC(=O)N(C)c2c(N)n(Cc3ccccc3)c(=O)[nH]c2=O)cc1	none (no result: M18AAP inhibitor)
O=C(O)CCC(=O)NNc1nc(-c2ccccc2)c2cc(Cl)ccc2n1	M18AAP inhibitor 29.6
Cc1cc(/C=C2\SC(=S)NC2=O)c(C)n1C1CC1	pPAFAH FP inh 32
COc1ccc(N2CCN(C(=O)COC(=O)c3nc(Cl)ccc3Cl)CC2)cc1	none (no result: M18AAP inhibitor, pPAFAH FP inh, PAFAH1B2 inh, PAFAH2 FP inh, PAFAH1B3 FP inh)
CC(=O)Nc1sc(N)nc1-c1ccccc1	none
CCN1CCN(C(c2cccs2)C(C)NC(=S)NC2CCCCC2)CC1 (stereo unspecified)	pPAFAH FP inh 33.6
Cc1cccnc1NC(=O)c1ccc2c(c1)OCCO2	none (no result: M18AAP inhibitor)
Cc1cccc(OCC(=O)OCC(=O)N2CCN(C(=O)c3ccco3)CC2)c1C	pPAFAH FP inh 26.9
O=C(c1ccc([N+](=O)[O-])cc1)N1CCSC1c1ccc(Cl)cc1 (stereo unspecified)	PAFAH1B2 inh 29
CS(=O)(=O)N1CCN(c2ccccc2NC(=O)c2ccc([N+](=O)[O-])o2)CC1	Pemphigus Ab inh 27.5
O=C(Nc1cc([N+](=O)[O-])ccc1O)c1ccc2c(c1)C(=O)N(Cc1ccco1)C2=O	pPAFAH FP inh 29.9
COc1ccc(NS(=O)(=O)c2cccc(C(=O)OCC(=O)N3CCN(c4ccc(OC)cc4)CC3)c2)cc1	pPAFAH FP inh 28 (no result: M18AAP inhibitor)
O=C(O)c1ccc(Oc2ccc([N+](=O)[O-])cc2)c([N+](=O)[O-])c1	none (no result: M18AAP inhibitor, pPAFAH FP inh)
COc1cc(/C=N/NC(=O)c2ccc(COc3ccccc3Cl)o2)cc(Br)c1O	pPAFAH FP inh 32.4
O=C(/C=C/c1ccc(O)c(O)c1)OC(Cc1ccc(O)c(O)c1)C(=O)O (stereo unspecified)	M18AAP inhibitor 89
Cc1ccc2c(=O)n3c(nc2c1)C(Cc1ccc(O)cc1)NC(=O)c1cc2ccccc2cc1-3 (stereo unspecified)	none (no result: M18AAP inhibitor, pPAFAH FP inh, PAFAH1B2 inh, PAFAH2 FP inh, PAFAH1B3 FP inh)
CC(=O)OCCNc1cc(N2CCN(C)CC2)c2noc3c2c1C(=O)c1ccccc1-3	none (no result: pPAFAH FP inh)
Clc1ccc(-c2nc3ccncc3[nH]2)cc1	M18AAP inhibitor 29.1
COc1cc(C(=O)Nc2ccc(Oc3ncnc4sc(-c5ccccc5)cc34)cc2)cc(OC)c1OC	Pemphigus Ab inh -10.0
CCC1(C)CC(c2csc(N)n2)CCO1 (stereo unspecified)	none
CC(C)(C)c1ccc(-n2ncc3c2CCCC3NC(=O)CCn2cncn2)cc1 (stereo unspecified)	pPAFAH FP inh 33.1
O=[N+]([O-])c1ccc(N2CCOCC2)cc1SCc1ccco1	M18AAP inhibitor 31.5
O=C(NCc1n[nH]c(=S)n1-c1ccc(Br)cc1)c1ccc(S(=O)(=O)N2CCOCC2)cc1	M18AAP inhibitor 28
Cc1ccc(S(=O)(=O)Nc2ccccc2C(N)=O)cc1	none
CN(c1ccc(F)cc1)S(=O)(=O)c1ccc(Cl)c(C(=O)NCC2(N3CCOCC3)CCCCC2)c1	none (no result: Pemphigus Ab inh, M18AAP inhibitor, pPAFAH FP inh)
CC1(OC(=O)c2ccc(Cl)nc2)C(=O)C=C2C=C(c3ccc(C#N)cc3)OC=C2C1=O (stereo unspecified)	pPAFAH FP inh 41.6 (no result: Pemphigus Ab inh, M18AAP inhibitor, PAFAH1B2 inh, PAFAH2 FP inh, PAFAH1B3 FP inh)
COc1ccc(C2=NN(c3ccc(C=O)cc3)C(c3ccccc3)C2)cc1 (stereo unspecified)	none (no result: Pemphigus Ab inh, PAFAH1B2 inh, PAFAH2 FP inh, PAFAH1B3 FP inh)
Cc1cccc(C(=O)N/C(=C\c2ccco2)C(=O)N2CCCC2)c1	M18AAP inhibitor 28.7
CC(C)c1cc(C(=O)OCC(=O)NC2CCS(=O)(=O)C2)c(O)c(C(C)C)c1 (stereo unspecified)	none (no result: M18AAP inhibitor, pPAFAH FP inh, PAFAH1B2 inh, PAFAH2 FP inh, PAFAH1B3 FP inh)
O=C(NCCc1ccc(Cl)cc1)c1cc2ccccn2n1	PAFAH1B2 inh 30
COc1cccc(C(=O)NC(=S)N2CCN(c3ccc(C(F)(F)F)cc3[N+](=O)[O-])CC2)c1	pPAFAH FP inh 26
CCOC(=O)c1sc(NC(=O)CSc2nc(-c3ccco3)cc(C(F)(F)F)n2)c(C(=O)OCC)c1C	none (no result: M18AAP inhibitor, pPAFAH FP inh)
CCN(CC)S(=O)(=O)c1cccc(-c2n[nH]c(=S)n2CC(C)C)c1	none
